TCR activator – T cell receptor activation. primary human leukocytes, anti-CD3, IL-2 HTRF, 48 h. Potency, µM (doses to about 9.22 µM), for inactives: at the highest dose activation of IL-2 secretion, most hits filed as activators. 330,000 tested, under 10 active; also: % of control where 0% means no effect
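48 hr co-incubation of compounds, a-CD3 beads and primary human leukocytes; IL-2 quantified homogeneously by HTRF with anti-IL-2 K and d2 conjugates.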
Sfp inh – blocks B. subtilis Sfp PPTase activity; Q9F4F7; Biochemical Sfp PPTase activity, qHTS; Potency, µM, without a hit: largest response in the series, negative = inhibition, most hits filed as inhibitors; actives 3.5% (n = 310,000);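 also: the enzyme is Sfp with the accession as filed and its product quenches rhodamine fluorescence; potency is read from the fitted curve at half-maximal effect; 0% = enzyme reaction without inhibitor and -100% = no enzyme wells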
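Compounds were incubated with enzyme (final 15 nM) for 15 min at room temperature before substrate addition started the reaction. Fluorescence at 525 nm excitation, 598 nm emission was recorded immediately and after 30 minutes.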
ClpP mod – qHTS Assay for Activators of ClpP; actives 1.9% (n = 340,000); Potency, µM (series often up to 57.5 µM), inactives show at the highest dose activity change, negative = active; purified B. subtilis ClpP, FRET peptide cleavage, 20 min; active = well fitted falling curve with a large enough effect; inconclusive = small, poorly fitted or top-dose-only effect; inactive = no such curve, though single readings can be large or run the other way; also: potency is read from the fitted curve at half-maximal effect; the source files actives as falling curves though it sought activators and does not explain the sign; nearly all actives have a fitted effect of over 65% in size
Target sequence (P80244 whole entry, looked up): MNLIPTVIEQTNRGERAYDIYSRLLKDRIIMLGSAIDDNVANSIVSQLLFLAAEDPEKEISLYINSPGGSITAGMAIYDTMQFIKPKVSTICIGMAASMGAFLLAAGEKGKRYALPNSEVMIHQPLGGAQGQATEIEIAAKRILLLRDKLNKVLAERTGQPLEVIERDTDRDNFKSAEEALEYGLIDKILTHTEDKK
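Purified B. subtilis ClpP, 10 microg/mL final in Tris/HCl pH8 with KCl, BSA, glycerol and Tween-20, cleaved an Abz/nitrotyrosine-quenched decapeptide. Fluorescence (ex 320, em 430) was read at 0 and 20 min at room temperature. Delta was normalized to 5.8 microM ADEP and DMSO/no-enzyme controls.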
uPA surface inh – blocks generation of uPA at the cell surface. AID 540303. actives 0.31% (n = 330,000). Potency, µM (titrated, usually from 38.3 µM), without a hit: at the top dose activity change, negative = inhibition, hits mostly inhibitors. cell surface uPA generation assay, qHTS; active = well fitted inhibition curve with a large enough effect; inconclusive = small, poorly fitted or top-dose-only effect; inactive = no such curve, though single readings can be large or run the other way; tested in mouse RAW 264.7 cells; also: potency is read from the fitted curve at half-maximal effect; % is scaled to controls: 0 for no effect and ±100 for the full control effect; nearly all actives have a fitted effect of over 55% in size
Numbers without * were called inactive; ? = inconclusive; . = no result shown; [ ] = remark or other dose. Sampled rows, rich in hits. Any-hit rate of the full collection: about 4.2%. Unless noted, calls follow the shape of the dose curve; as a rule, active = well fitted curve in the direction sought with a large enough effect; inconclusive = small, poorly fitted or top-dose-only effect, or another doubt; inactive = no such curve, though single readings can be large; an effect the other way counts as inactive or inconclusive.

SMILES	TCR activator	Sfp inh	ClpP mod	uPA surface inh
ClCc1csc(N/N=C/c2cccs2)n1	.	45µM*	.	.
Cc1ccc(-c2ccc([C@H]3[C@@H]4C=CCC[C@@]4(C)C(=O)N3Cc3ccccc3)c(F)c2)cc1	7%	?	-12%	-4%
O=C(NCc1ccccc1Cl)c1ccc(NC(=O)N2CCSc3ccccc32)cc1	.	.	0%	.
Cc1ccc(-c2nnc(-c3ccccc3)c(-c3ccccc3)n2)cc1	-1%[46.1 µM]	-27%	1%	2%
O=c1c2c(nc3cc(-c4ccc(F)cc4)[nH]n13)CCCC2	12%	12%	10µM*	-12%
O=C(CSc1nnc(-c2ccco2)n1Cc1ccccc1)c1ccccc1	4%	56µM*	-3%	0%
C=CCN1C(c2ccc(Br)cc2)=CS/C1=C(/C#N)c1nnc(N2CCOCC2)n1-c1ccccc1	15%[46.1 µM]	79µM*	.	0%
Cc1oc2ncnc(N3CCCCC3)c2c1C(=O)NCC1CCN(Cc2ccccc2F)CC1	.	.	2%	.
CCOC(=O)C1=C(c2ccccc2)NC(N)=NC1c1ccc(OCc2ccc(C(=O)OC)cc2)cc1 (centres undefined)	3%	79µM*	-2%	-3%
Cc1[nH]c(=S)c(C#N)c(-c2ccco2)c1C(=O)N(C)C	5%	10µM*	-1%	2%
Cc1ccc(/C=C/C(=O)Nc2cccc(S(=O)(=O)N3CCOCC3)c2)o1	-3%[46.1 µM]	13µM*	-11%	-1%
COCCn1c(C)cc(C2=NNC(=Nc3ccc(OC)cc3)SC2)c1C	1%	50µM*	-2%	?
O=C(O)c1cc(-c2cc3ccccc3o2)nn1-c1ccccc1	-1%	14%	.	9%
COC(=O)C1=C(O)/C(=C\c2ccc(CNC(=O)C(=O)Nc3ccc(C)c(C)c3)o2)N=C1C	2%	?	-5%	2%
O=C(O)CSc1c2c(nc3cc(C(=O)N4CCOCC4)ccc13)CCCC2	1%	50µM*	?	.
COc1ccccc1-n1c(=O)c(C#N)c(-c2ccc([N+](=O)[O-])cc2)c2cc(C(=O)c3cc(F)ccc3O)cnc21	.	8%	.	2%
O=c1c2c(-c3ccco3)csc2nc(SCc2cn3cccnc3n2)n1-c1ccccc1	-3%	18µM*	4%	-8%
CCOc1ccc(NC(=S)Nc2ccc(Br)cc2Cl)cc1	-2%	40µM*	.	-4%
O=C(NNc1ncnc2c1cnn2-c1ccccc1)c1cccc(Cl)c1	.	.	0%	.
Cn1c(=O)c2c(-c3ccccc3)n(-c3cc(Cl)c([N+](=O)[O-])cc3O)cc2n(C)c1=O	.	.	-2%	.
CC(=O)OC[C@@H]1O[C@@H](O/N=C2/C[C@@H](O)[C@@H](O)[C@@H]3[C@H]4C(=O)N(c5ccc(F)cc5F)C(=O)[C@@H]4CC[C@H]23)[C@H](OC(C)=O)[C@H](OC(C)=O)[C@@H]1OC(C)=O	.	11%	.	.
Brc1ccc(-c2nn3c(-c4ccccn4)nnc3s2)o1	3%	8.9µM*	-15%	.
O=S(=O)(NCc1ccccc1)c1cccs1	-1%	10%	14µM*	-8%
CC1(C)Cc2c(C#N)c(NCCc3ccccc3)nc(-c3ccco3)c2CO1	4%	50µM*	28µM*	2%
COc1ccccc1C(=O)N/N=C(\C)c1cccnc1	-1%	.	.	2%
SMILES	TCR activator	Sfp inh	ClpP mod	uPA surface inh
CCOC(=O)COn1c(=O)c(-c2ccc(C)cc2)[n+]([O-])c2ccccc21	1%	6%	-2%	-4%
C=CCOC(=O)C(C(C)=O)C(NC(=O)OC)c1ccco1 (centres undefined)	.	26%	.	.
O=C(NCC(c1ccc2c(c1)OCO2)N1CCOCC1)c1c(F)cccc1F (centres undefined)	.	.	-3%	.
O=C(O)CCSc1ccc([N+](=O)[O-])cc1[N+](=O)[O-]	2%	45µM*	.	-13%
Cc1ccc(-c2cc3cccc[n+]3cc2-c2ccc(C)cc2)cc1	2%[46.1 µM]	-7%	2.8µM*	10µM*
CC(NC(=O)c1ccccc1Br)C1CC2CCC1C2 (centres undefined)	0%	.	.	-3%
O=C(COc1ccc(-c2ccccc2)cc1)NNC(=O)Nc1ccc(F)cc1F	1%	-13%	32µM*	6%
COC(=O)C1C(=O)C=C(N2CCOCC2)CC1(C)C (centres undefined)	1%	-4%	13µM*	-1%
O=C1CSC(c2cn(-c3ccccc3)nc2-c2cc3ccccc3oc2=O)N1Cc1ccccc1 (centres undefined)	8%	8%	28µM*	-16%
O=c1[nH][nH]c2c(N=Cc3ccccc3O)ccc(F)c12	3%	7.9µM*	.	2%
COc1ccc(CN2CC(C(=O)N3CC(C)CC(C)C3)CC2=O)cc1 (centres undefined)	-3%	15%	-1%	7%
COc1ccc(S(=O)(=O)N(C)c2ccc(C(=O)Nc3ccccc3C(=O)N3CCOCC3)cc2)cc1	-2%	9%	-1%	1%
O=C(NCc1ccc(Cl)cc1)c1ccc(NC(=O)N2CC3CCCN3c3ccccc32)cc1 (centres undefined)	.	.	0%	.
O=C(N/N=C/c1ccc(N2CCOCC2)o1)c1cccc(F)c1	-11%[46.1 µM]	8.9µM*	2%	1%
O=C1CNC(=S)N1Cc1ccccc1	4%	7%	4%	8%
c1ccc(CNc2cc(-c3ccoc3)ncn2)cc1	.	32µM*	.	.
COc1c(C)cc(Br)cc1C(=O)Nc1ccccc1N1CCN(C(=O)c2ccccc2)CC1	-2%	20%	18µM*	.
Cc1ccc(NC(=O)c2cc(S(=O)(=O)N3CCOCC3)c(Cl)cc2Cl)cc1	.	.	-4%	.
O=C(O)CSc1cccc2cccnc12	5%	56µM*	?	0%
Cc1nnc(N/N=C/c2ccc(-c3ccc(Br)cc3)o2)n1N	6%	56µM*	.	-11%
